In PubChem BioAssay (NCATS) one finds activity, negative = cell killing and Potency data, which are given here for seven compounds.

Records with an inconclusive call do not appear. Values without a mark were called inactive. Active and inactive are the calls of the source. The call rests on the fitted dose curve; in most records, active means well fitted inhibition curve with a large enough effect; inconclusive means small, poorly fitted or top-dose-only effect; inactive means flat fitted curve, though single readings scatter.

Experiment [1] can be described thus: Drug repurposing screens with cells derived from glioblastoma tumor samples (AID 1345199). Further: nearly all actives have a fitted effect of over 40% in size. The following applies: GBM patient neurospheres viability, ATP luminescence, 48 h. An outline of the steps: (§1)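 Four patient lines of CD133+ GBM neurospheres were screened at several concentrations; hits were retested in those lines plus three slower-growing GBM lines, using 48-hour treatment and ATP-based viability.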

In experiment [2] the test system is astro (control astrocytes). The experiment is described as above. The following applies: viability, ATP luminescence, 48 h; series mostly up to 45.9 µM. A digest of the protocol:
as §1

Where [3] appears, read: at 45.9 µM (top of the series), tumour line B.
The mark [4] stands for this setting: at 45.9 µM (top of the series), tumour line D.
The mark [5] stands for this setting: at 46 µM (top of the series), tumour line A.
Where [6] appears, read: at 46.1 µM (top of the series), tumour line C.
On the % scale 0 is the no-effect control and ±100 the full control effect; potency means the concentration at half of the fitted maximal effect.

Turning to `COc1ccc([C@@H]2CC(=O)c3c(O)cc(O[C@@H]4O[C@H](CO[C@@H]5O[C@@H](C)[C@H](O)[C@@H](O)[C@H]5O)[C@@H](O)[C@H](O)[C@H]4O)cc3O2)cc1O`, the activity, negative = cell killing is -7.12% in experiment [1] (at 20 µM (top of the series), tumour line C); -4.88% in experiment [1] (at 21.2 µM (top of the series), tumour line B); -12.7% in experiment [1] (at 21.2 µM (top of the series), tumour line D); -11.4% in experiment [1] (at 21.3 µM (top of the series), tumour line A). The Potency result in experiment [2] is “inactive”.
With `Cn1cc(NC(=O)c2cc(NC(=O)c3cc(NC=O)cn3C)cn2C)cc1C(=O)NCCC(=N)N`, the activity, negative = cell killing in experiment [1] (setting [3]) was -15.1%; in experiment [1] (setting [4]), -11.2%; in experiment [1] (setting [5]), -20.5%; in experiment [1] (setting [6]) it was -26.2%. Also, the Potency result in experiment [2] is “inactive”.
The corresponding values for `CN1c2c(nc(N)[nH]c2=O)NCC1CNc1ccc(C(=O)NC(CCC(=O)O)C(=O)O)cc1` (stereo not given) are -12%, -5.57%, -17.5%, -2.53% and “inactive”.
With `CO/N=C(\C(=O)N[C@@H]1C(=O)N2C(C(=O)O)=C(CSc3nnnn3C)CS[C@H]12)c1csc(N)n1`, the values for the activity, negative = cell killing in experiment [1] (setting [3]), in experiment [1] (setting [4]) and in experiment [1] (setting [6]) were -10.5%, -9.07% and -27.1%, respectively. The Potency in experiment [1] (tumour line A) was 11.2 µM (active). For the same compound, the Potency result in experiment [2] was “inactive”.
In the case of `CCCCO`, the activity, negative = cell killing in experiment [1] (setting [3]) was -10.8%; in experiment [1] (setting [4]), 1.03%; in experiment [1] (setting [5]), -9.11%; in experiment [1] (setting [6]), 6.27%. For the same compound, the Potency entry in experiment [2] was “inactive”.
The corresponding values for `C[S+](C)CCC(N)C(=O)O` (stereo not given) are -1.5%, -4.21%, -14.6%, -27.3% and “inactive”.
For `NC(=O)OC[C@@H]1[C@H](NC(=O)/C(=N\OCC(=O)O)c2csc(N)n2)C(=O)N1S(=O)(=O)O` the same measures were 5.57%, 5.27%, -4.61%, -1.35% and “inactive”.
